About 83,000 compounds went through this panel and 20% of them were active in at least one assay; those are over-represented in the sample as a whole.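 Activity criterion: percent growth below 10, measured after cells in 96-well plates were exposed to a single compound concentration for 48 hours.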 A number with no mark means an inactive call. Activity calls are given as the source filed them.

The record followed here is PubChem BioAssay (NCI).

Test systems include SK-MEL-2 melanoma; EKVX NSCLC; SN12C renal; UO-31 renal; TK-10 renal; ACHN renal; CAKI-1 renal; A498 renal; MOLT-4 leukemia; SR leukemia; RPMI-8226 leukemia; OVCAR-8 ovarian; OVCAR-5 ovarian; OVCAR-4 ovarian; SK-OV-3 ovarian; IGROV1 ovarian; HS 578T breast; NCI/ADR-RES ovarian; OVCAR-3 ovarian.
Common to all, as to assay: NCI-60 one-dose screen, 48 h (100 = growth as untreated, 0 = no growth, -100 = all killed)
What all share (settings): 10 µM unless noted

In the case of `Cc1cccc(-c2nc(N(C)c3ccc4ncsc4c3)c3ccccc3n2)n1`, the growth in the assay on SK-MEL-2 melanoma is 85.1%; with EKVX NSCLC, 85%; in the assay on SN12C renal, 93.6%; with UO-31 renal, 77.7%; in the assay on TK-10 renal, 105%; in the assay on ACHN renal, 94.6%. In addition, the growth in the assay with CAKI-1 renal was 77.5%; in the assay on A498 renal, 78.8%; in the assay with MOLT-4 leukemia, 76.4%; with SR leukemia, 17.3%; with RPMI-8226 leukemia, 50.1%; with OVCAR-8 ovarian it was 91.2%. For the same compound, the growth in the assay with OVCAR-5 ovarian is 108%; in the assay on OVCAR-4 ovarian, 85.7%; in the assay with SK-OV-3 ovarian, 96.6%; in the assay with IGROV1 ovarian it was 68.9%; in the assay with HS 578T breast, 103%; in the assay on NCI/ADR-RES ovarian, 58.5%.
For the compound `O=C(N/N=C/c1ccncc1)c1ccc(C(F)(F)F)nc1Nc1cccc(C(F)(F)F)c1`, the growth in the assay on SK-MEL-2 melanoma is -10.9% (active); in the assay on EKVX NSCLC it was 18.4%; with SN12C renal, 37.7%; with UO-31 renal it was 8.19% (active); in the assay on TK-10 renal it was 16.8%; in the assay with ACHN renal, 17.1%. For the same compound, the growth was 6.02% (active) in the assay on CAKI-1 renal; 35.3% in the assay with A498 renal; 6.05% (active) with MOLT-4 leukemia; 2.02% (active) in the assay with SR leukemia; -64.1% (active) in the assay on RPMI-8226 leukemia; 24.7% in the assay with OVCAR-5 ovarian. Also, the growth in the assay with OVCAR-4 ovarian is -0.699% (active); in the assay with SK-OV-3 ovarian it was 32.1%; with IGROV1 ovarian, -35.9% (active); in the assay on OVCAR-3 ovarian, 1.03% (active); with HS 578T breast, 44.4%.
Take `COc1ccc(-c2csc(C3=C(O)CN(C(C)C)C3=N)n2)cc1OC`: the growth in the assay on SK-MEL-2 melanoma was 133%; in the assay on EKVX NSCLC, 94.3%; with SN12C renal it was 97.4%; in the assay on UO-31 renal, 3.91% (active); with TK-10 renal, 94.4%; in the assay on ACHN renal it was 103%. For the same compound, the growth in the assay with CAKI-1 renal was 82.1%; in the assay on A498 renal, 89.6%; in the assay with MOLT-4 leukemia it was 87.2%; with SR leukemia it was 57%; in the assay on RPMI-8226 leukemia it was 56.3%; with OVCAR-8 ovarian, 91%. For the same compound, the growth in the assay on OVCAR-5 ovarian is 96.6%; with OVCAR-4 ovarian, 117%; in the assay on SK-OV-3 ovarian it was 124%; in the assay with OVCAR-3 ovarian, 117%; with HS 578T breast it was 110%; in the assay on NCI/ADR-RES ovarian, 98.5%.
For the compound `CCCCCCCCn1ccc2cc(NC(=O)Cn3cc(CN4CCCC4)nn3)ccc21`, the growth in the assay with SK-MEL-2 melanoma is 68.6%; with EKVX NSCLC it was 88.8%; in the assay with SN12C renal, 44.4%; in the assay with UO-31 renal it was 6.9% (active); with TK-10 renal, 89.9%; with ACHN renal, 89.4%. For the same compound, the growth with CAKI-1 renal was 8.76% (active); in the assay on A498 renal it was 87.2%; with MOLT-4 leukemia, 32.8%; in the assay on SR leukemia, 19.2%; in the assay on RPMI-8226 leukemia, -66% (active); in the assay on OVCAR-5 ovarian it was 88.4%. The growth with OVCAR-4 ovarian was 76.2%; in the assay with SK-OV-3 ovarian, 87.2%; with IGROV1 ovarian it was 76%; in the assay on HS 578T breast, 76.8%; in the assay with NCI/ADR-RES ovarian, 92.7%.
Consider `c1cc2ccc3cc2cc1CNCCOCCNCc1ccc2ccc(cc2c1)CNCCOCCNC3`, for which the growth in the assay with SK-MEL-2 melanoma was -63.5% (active); with EKVX NSCLC it was 21.4%; with SN12C renal, -19.9% (active); in the assay on UO-31 renal, 73.7%; with TK-10 renal, 8.5% (active); in the assay with ACHN renal it was 70%. For the same compound, the growth was 15.4% in the assay with CAKI-1 renal; 31.7% with A498 renal; 4.08% (active) with MOLT-4 leukemia; 10.1% with SR leukemia; 0.51% (active) in the assay with RPMI-8226 leukemia; -3.14% (active) in the assay on OVCAR-8 ovarian. Moreover, the growth is -16.8% (active) in the assay with OVCAR-5 ovarian; -40.4% (active) with OVCAR-4 ovarian; -4.09% (active) with IGROV1 ovarian; -40% (active) in the assay on OVCAR-3 ovarian; -17.6% (active) in the assay with HS 578T breast; 105% in the assay on NCI/ADR-RES ovarian.
Take `N#C/C(=C\c1ccc(Br)cc1)n1nnc2cc(F)c(F)cc21`: the growth in the assay on SK-MEL-2 melanoma is 29.5%; in the assay on EKVX NSCLC, 69.8%; in the assay on SN12C renal, 17%; in the assay on UO-31 renal, 33.9%; in the assay on TK-10 renal it was 32.1%; in the assay with ACHN renal, 24%. Further, the growth is 22.9% in the assay with CAKI-1 renal; 26.8% with A498 renal; 1.95% (active) in the assay on MOLT-4 leukemia; 6.06% (active) in the assay with SR leukemia; 0% (active) with RPMI-8226 leukemia; 3.24% (active) in the assay with OVCAR-5 ovarian. Also, the growth in the assay on OVCAR-4 ovarian was 29.8%; with SK-OV-3 ovarian, 62.5%; in the assay with IGROV1 ovarian it was 6.79% (active); with OVCAR-3 ovarian, 2.19% (active); in the assay on HS 578T breast, 56.1%; in the assay on NCI/ADR-RES ovarian, 1.66% (active).
With `COc1cccc(Nc2nccc(Nc3ccc4[nH]ncc4c3)n2)c1`, the growth was -37% (active) in the assay with SK-MEL-2 melanoma; 34% in the assay with EKVX NSCLC; 20.2% with SN12C renal; -62.1% (active) in the assay with UO-31 renal; -77.7% (active) in the assay on TK-10 renal; -3.17% (active) in the assay on ACHN renal. Further, the growth in the assay with CAKI-1 renal is -30.8% (active); in the assay with A498 renal, 12.7%; with MOLT-4 leukemia it was -32.4% (active); in the assay on SR leukemia, -11.5% (active); in the assay with OVCAR-8 ovarian, -80.5% (active); in the assay on OVCAR-5 ovarian, 32.9%. Besides, the growth in the assay with OVCAR-4 ovarian is -59.6% (active); in the assay on SK-OV-3 ovarian it was 15.3%; in the assay with IGROV1 ovarian, -24.2% (active); in the assay on OVCAR-3 ovarian, -61.5% (active); in the assay on HS 578T breast it was 23.9%.
With `CC1SC(c2ccc(OCc3ccccc3)cc2)N(NC(=O)C(O)(c2ccccc2)c2ccccc2)C1=O` (centres undefined), the growth is 74.4% with SK-MEL-2 melanoma; 47% in the assay on EKVX NSCLC; 85.6% in the assay with SN12C renal; 54.6% in the assay with UO-31 renal; 58.6% in the assay on TK-10 renal; 55.3% with ACHN renal. For the same compound, the growth is 44.3% in the assay on CAKI-1 renal; 55.8% in the assay with A498 renal; 28.7% with MOLT-4 leukemia; 35.9% in the assay on SR leukemia; -7.26% (active) with RPMI-8226 leukemia; 77.8% in the assay with OVCAR-8 ovarian. In addition, the growth in the assay with OVCAR-5 ovarian was 80.5%; in the assay on OVCAR-4 ovarian it was 54.7%; in the assay on SK-OV-3 ovarian, 73.3%; in the assay with OVCAR-3 ovarian, 31%; in the assay on HS 578T breast it was 74.6%; in the assay on NCI/ADR-RES ovarian, 63.5%.
Turning to `N#Cc1nc2c(S(=O)(=O)c3ccc(Cl)cc3)c(N)n(Nc3cccc(Cl)c3)c2nc1C#N`, the growth with SK-MEL-2 melanoma is 121%; in the assay on EKVX NSCLC, 33.3%; in the assay on SN12C renal, 56.8%; in the assay with UO-31 renal, 63%; in the assay on TK-10 renal it was 36.3%; with ACHN renal, 67.7%. Moreover, the growth with CAKI-1 renal is 88.5%; in the assay with A498 renal it was 49.2%; in the assay with MOLT-4 leukemia, 49.5%; with SR leukemia, -6.78% (active); in the assay with RPMI-8226 leukemia, 3.39% (active); with OVCAR-8 ovarian, 24%. Also, the growth in the assay with OVCAR-5 ovarian was 68.4%; in the assay with OVCAR-4 ovarian, 42.6%; in the assay on SK-OV-3 ovarian, 50.2%; in the assay on OVCAR-3 ovarian it was 59.4%; in the assay on HS 578T breast, 31.2%; with NCI/ADR-RES ovarian, 79.6%.
